For some assays here: Results with a measured potency or affinity are listed apart. Active and inactive are the calls of the source. Unless noted, no cut-off is given here; in the data, nearly all actives have IC50 up to about 0.91 µM.
molecular target: Protein kinase 7 (PK7), Plasmodium falciparum 3D7 (PF3D7_0213400) (UniProt Q7YTF7); test: inhibition of Plasmodium PK7 catalytic activity – biochemical, TCAMS antimalarial set, Kinase-Glo luminescence (AID 1159587; call rule not given here); details: recombinant PfPK7, Kinase-Glo ATP depletion luminescence
Sequence (Q7YTF7 1-343): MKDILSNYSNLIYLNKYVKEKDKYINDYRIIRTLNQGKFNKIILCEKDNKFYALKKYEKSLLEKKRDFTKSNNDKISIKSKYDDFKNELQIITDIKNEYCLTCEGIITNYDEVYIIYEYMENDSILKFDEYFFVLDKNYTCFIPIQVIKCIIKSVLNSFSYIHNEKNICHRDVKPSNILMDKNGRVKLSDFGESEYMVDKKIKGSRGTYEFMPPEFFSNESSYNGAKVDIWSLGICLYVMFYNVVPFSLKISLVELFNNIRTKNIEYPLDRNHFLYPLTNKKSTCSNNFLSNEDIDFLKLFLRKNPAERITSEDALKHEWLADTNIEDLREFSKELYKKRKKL

outcome, inactive:
Nc1cc(/C=C/c2ccc(O)cc2)nc2ccccc12, Cc1cc(-c2cc(-c3ccc(OCCN(C)C)cc3)[nH]c2-c2ccc3c(c2)CC/C3=N\O)ccn1, Nc1c2c(nc3ccccc13)/C(=C/c1ccc(O)cc1)CCC2, Oc1ccc2ccccc2c1/C=N/Nc1nc(Nc2ccccc2)nc(Nc2ccccc2)n1, O=C(Nc1ccc(Oc2ccc(OC(F)(F)F)cc2)cc1)c1ccco1, Oc1ccc2ccccc2c1/C=N/Nc1nc(Nc2ccccc2)nc(N2CCOCC2)n1, N=C(N)c1ccc(/C=C/c2ccc(C(=N)N)cc2O)cc1, O=[N+]([O-])c1ccc(/C=N/O)nc1, CC[C@@H]([C@H](CC(C)C)C(=O)N[C@@H](CCCCNC(=O)OCc1ccccc1)C(=O)Nc1ccccn1)N(O)C=O, O=[N+]([O-])c1cccc(-c2nc3ccc(C4=N[C@@H]5CCCC[C@@H]5N4)cc3[nH]2)c1, COc1cc(/C=C(\C2=NC(=O)CS2)c2nc3cccnc3n2C)ccc1O, CCn1c(/C=C/c2cc(Br)ccc2O)nc2ccccc2c1=O, CCCCCC(C)C(C)c1cc(O)c2c(c1)OC(C)(C)CC2c1cc[n+]([O-])cc1 (stereo not given), Cc1[nH]c2ccccc2c1/C=N/Nc1nc(Nc2ccccc2)nc(Nc2ccccc2)n1, CCC[C@@H]([C@H](CC(C)C)C(=O)N[C@@H](CCCN=C(N)NS(C)(=O)=O)C(=O)Nc1nccs1)N(O)C=O, CC[C@H](C)[C@H](NC(=O)[C@@H](CC1CCCCC1)[C@H](CC)N(O)C=O)C(=O)Nc1ccccn1, C/C(=N\O)C1=C(O)C(c2ccccc2)N(c2ccccc2)C1=O (stereo not given), COc1ccc(Nc2nc(N/N=C/c3ccc(O)cc3)nc(Nc3ccc([N+](=O)[O-])cc3)n2)cc1, O=C1C=CC(=C2NC(c3ccccc3)=C(c3ccc4oc5ccc(C6=C(c7ccccc7)NC(=C7C=CC(=O)C=C7)N6)cc5c4c3)N2)C=C1, C=CC[C@@H](C[C@H](O)[C@H](Cc1ccccc1)NC(=O)c1ccc(-c2cccnn2)cc1)C(=O)NC1CCCCC1, COc1cc(-c2nc(-c3ccc4c(c3)CC/C4=N\O)c(-c3ccncc3)[nH]2)ccc1OCCN1CCN(C)CC1, CCOc1cc(/C=N/Nc2nc(C)cc(-n3nc(C)cc3C)n2)ccc1O, COc1ccc2nc(C)cc(N/N=C/c3cc(C)ccc3O)c2c1, Cc1cccc2[nH]c(-c3cccc(-c4ccc(NC(=O)Cc5ccc[n+]([O-])c5)cc4)c3)nc12, COc1ccc2nc(/N=C(\N)NC(=O)Nc3ccccc3)nc(C)c2c1, COc1ccc(C2=[N+]([O-])c3ccccc3C2=O)cc1, CN(C)c1cc(N/N=C/c2cc(Cl)ccc2O)nc(N(C)C)n1, Oc1cccc(-c2nc(-c3cccc(I)c3)c(-c3ccc(-c4[nH]c(-c5cccc(O)c5)nc4-c4cccc(I)c4)cc3)[nH]2)c1, CCN(CC)CCCN=c1ccn(O)c2cc3ccccc3cc12, O=[N+]([O-])c1ccc(Nc2nc(N/N=C/c3cc(Cl)cc(Cl)c3O)nc(Nc3ccccc3)n2)cc1, O=C(N/C=N/c1cc([N+](=O)[O-])c(-c2cccnc2)n1-c1ccc(O)cc1)c1ccccc1, C[C@@H]([C@H](CCCc1ccc(Cl)cc1)C(=O)N[C@H](C(=O)Nc1cccnc1)C(C)(C)C)N(O)C=O, CCC[C@H](C(=O)NCCc1cccc(OC)c1)N1C(=O)c2c(ccc(OC)c2OC)C1C(=O)Nc1c(C)cccc1C (stereo not given in full), CC(C)C[C@H](C(=O)N[C@H](C(=O)Nc1nccs1)C(C)(C)C)[C@H](CCC(F)(F)F)N(O)C=O, CCCCCC(C)C(C)c1cc(O)c2c(c1)OC(C)(C)C/C2=C\c1ccncc1 (stereo not given), CN(C)C(=S)N/N=C/c1cccc(O)c1O, CO[C@H](C)[C@H](NC(=O)[C@@H](CC(C)C)[C@H](CCC(F)(F)F)N(O)C=O)C(=O)Nc1nccs1, Oc1c(/C=N/n2cnnc2)sc2ccccc12, COc1cc(-c2nc(-c3ccc4c(c3)CC/C4=N\O)c(-c3ccncc3)[nH]2)ccc1OCCN1CCCCC1, CCOc1cc(/C=C/c2nc3ccccc3c(=O)[nH]2)cc(Cl)c1O

molecular target: Calcium-dependent protein kinase 4 (Plasmodium falciparum (isolate 3D7)) (UniProt Q8IBS5); test: PfCDPK4 kinase inhibitors, biochemical, TCAMS library (AID 1159588); details: recombinant PfCDPK4, Kinase-Glo ATP depletion luminescence
Sequence (Q8IBS5 whole entry, looked up): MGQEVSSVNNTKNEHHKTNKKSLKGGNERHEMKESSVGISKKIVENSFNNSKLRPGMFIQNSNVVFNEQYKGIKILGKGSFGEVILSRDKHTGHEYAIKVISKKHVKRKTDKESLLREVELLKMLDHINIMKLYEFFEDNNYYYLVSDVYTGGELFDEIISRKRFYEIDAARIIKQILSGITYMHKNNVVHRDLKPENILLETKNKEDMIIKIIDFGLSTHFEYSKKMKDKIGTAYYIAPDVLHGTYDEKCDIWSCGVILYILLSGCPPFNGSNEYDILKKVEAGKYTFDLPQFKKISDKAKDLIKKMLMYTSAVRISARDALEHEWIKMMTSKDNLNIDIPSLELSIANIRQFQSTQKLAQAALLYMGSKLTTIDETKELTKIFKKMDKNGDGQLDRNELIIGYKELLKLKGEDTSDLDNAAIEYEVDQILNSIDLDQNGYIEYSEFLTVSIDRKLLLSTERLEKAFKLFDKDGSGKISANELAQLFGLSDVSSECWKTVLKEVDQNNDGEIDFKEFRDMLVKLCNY

outcome, inactive:
Nc1cc(/C=C/c2ccc(O)cc2)nc2ccccc12, Cc1cc(-c2cc(-c3ccc(OCCN(C)C)cc3)[nH]c2-c2ccc3c(c2)CC/C3=N\O)ccn1, Nc1c2c(nc3ccccc13)/C(=C/c1ccc(O)cc1)CCC2, Oc1ccc2ccccc2c1/C=N/Nc1nc(Nc2ccccc2)nc(Nc2ccccc2)n1, O=C(Nc1ccc(Oc2ccc(OC(F)(F)F)cc2)cc1)c1ccco1, Oc1ccc2ccccc2c1/C=N/Nc1nc(Nc2ccccc2)nc(N2CCOCC2)n1, N=C(N)c1ccc(/C=C/c2ccc(C(=N)N)cc2O)cc1, O=[N+]([O-])c1ccc(/C=N/O)nc1, CC[C@@H]([C@H](CC(C)C)C(=O)N[C@@H](CCCCNC(=O)OCc1ccccc1)C(=O)Nc1ccccn1)N(O)C=O, O=[N+]([O-])c1cccc(-c2nc3ccc(C4=N[C@@H]5CCCC[C@@H]5N4)cc3[nH]2)c1, COc1cc(/C=C(\C2=NC(=O)CS2)c2nc3cccnc3n2C)ccc1O, CCn1c(/C=C/c2cc(Br)ccc2O)nc2ccccc2c1=O, CCCCCC(C)C(C)c1cc(O)c2c(c1)OC(C)(C)CC2c1cc[n+]([O-])cc1 (stereo not given), Cc1[nH]c2ccccc2c1/C=N/Nc1nc(Nc2ccccc2)nc(Nc2ccccc2)n1, CCC[C@@H]([C@H](CC(C)C)C(=O)N[C@@H](CCCN=C(N)NS(C)(=O)=O)C(=O)Nc1nccs1)N(O)C=O, CC[C@H](C)[C@H](NC(=O)[C@@H](CC1CCCCC1)[C@H](CC)N(O)C=O)C(=O)Nc1ccccn1, C/C(=N\O)C1=C(O)C(c2ccccc2)N(c2ccccc2)C1=O (stereo not given), COc1ccc(Nc2nc(N/N=C/c3ccc(O)cc3)nc(Nc3ccc([N+](=O)[O-])cc3)n2)cc1, O=C1C=CC(=C2NC(c3ccccc3)=C(c3ccc4oc5ccc(C6=C(c7ccccc7)NC(=C7C=CC(=O)C=C7)N6)cc5c4c3)N2)C=C1, C=CC[C@@H](C[C@H](O)[C@H](Cc1ccccc1)NC(=O)c1ccc(-c2cccnn2)cc1)C(=O)NC1CCCCC1, COc1cc(-c2nc(-c3ccc4c(c3)CC/C4=N\O)c(-c3ccncc3)[nH]2)ccc1OCCN1CCN(C)CC1, CCOc1cc(/C=N/Nc2nc(C)cc(-n3nc(C)cc3C)n2)ccc1O, COc1ccc2nc(C)cc(N/N=C/c3cc(C)ccc3O)c2c1, Cc1cccc2[nH]c(-c3cccc(-c4ccc(NC(=O)Cc5ccc[n+]([O-])c5)cc4)c3)nc12, COc1ccc2nc(/N=C(\N)NC(=O)Nc3ccccc3)nc(C)c2c1, COc1ccc(C2=[N+]([O-])c3ccccc3C2=O)cc1, CN(C)c1cc(N/N=C/c2cc(Cl)ccc2O)nc(N(C)C)n1, Oc1cccc(-c2nc(-c3cccc(I)c3)c(-c3ccc(-c4[nH]c(-c5cccc(O)c5)nc4-c4cccc(I)c4)cc3)[nH]2)c1, CCN(CC)CCCN=c1ccn(O)c2cc3ccccc3cc12, O=[N+]([O-])c1ccc(Nc2nc(N/N=C/c3cc(Cl)cc(Cl)c3O)nc(Nc3ccccc3)n2)cc1, O=C(N/C=N/c1cc([N+](=O)[O-])c(-c2cccnc2)n1-c1ccc(O)cc1)c1ccccc1, C[C@@H]([C@H](CCCc1ccc(Cl)cc1)C(=O)N[C@H](C(=O)Nc1cccnc1)C(C)(C)C)N(O)C=O, CCC[C@H](C(=O)NCCc1cccc(OC)c1)N1C(=O)c2c(ccc(OC)c2OC)C1C(=O)Nc1c(C)cccc1C (stereo not given in full), CC(C)C[C@H](C(=O)N[C@H](C(=O)Nc1nccs1)C(C)(C)C)[C@H](CCC(F)(F)F)N(O)C=O, CCCCCC(C)C(C)c1cc(O)c2c(c1)OC(C)(C)C/C2=C\c1ccncc1 (stereo not given), CN(C)C(=S)N/N=C/c1cccc(O)c1O, CO[C@H](C)[C@H](NC(=O)[C@@H](CC(C)C)[C@H](CCC(F)(F)F)N(O)C=O)C(=O)Nc1nccs1, Oc1c(/C=N/n2cnnc2)sc2ccccc12, COc1cc(-c2nc(-c3ccc4c(c3)CC/C4=N\O)c(-c3ccncc3)[nH]2)ccc1OCCN1CCCCC1, CCOc1cc(/C=C/c2nc3ccccc3c(=O)[nH]2)cc(Cl)c1O
